Among the test systems are SK-MEL-2 melanoma; EKVX NSCLC; SN12C renal; UO-31 renal; TK-10 renal; ACHN renal; CAKI-1 renal; A498 renal; CCRF-CEM leukemia; MOLT-4 leukemia.
Common to all, as to test: NCI-60 one-dose screen, 48 h (100 = growth as untreated, 0 = no growth, -100 = all killed)
Holding throughout (conditions): 10 µM unless noted

For 13 compounds, growth results are on record in PubChem BioAssay (NCI).

Compounds without any hit were thinned out: in the full panel of roughly 83,000, 20% have a hit.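 Percent growth is the endpoint: 0 to 100 indicates growth inhibition (40 means 60% inhibition), 0 means no net growth, and negative values indicate cell death.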 Unmarked numbers belong to inactive results. The source made the active and inactive calls. How the source made its calls: active means growth percent below 10; inactive means the rest.

With `O=C(CN1C(=O)/C(=C/c2ccccc2F)SC1=S)N1CCOCC1`, the growth was 99.1% in the assay with SK-MEL-2 melanoma; 95.9% in the assay with EKVX NSCLC; 72.6% with SN12C renal; 58.5% in the assay on UO-31 renal; 97.8% in the assay on TK-10 renal; 50.3% with ACHN renal. Also, the growth in the assay on CAKI-1 renal was 85.5%; in the assay with A498 renal it was 129%; in the assay on CCRF-CEM leukemia, 41.9%; in the assay with MOLT-4 leukemia, 77.7%.

With `COc1ccc(C(=O)/C=C/c2cccc3ccccc23)cc1S(N)(=O)=O`, the growth in the assay with SK-MEL-2 melanoma is 45.8%; in the assay with EKVX NSCLC it was -6.08% (active); in the assay on SN12C renal, 6.92% (active); in the assay with UO-31 renal it was -68.9% (active); with TK-10 renal, 22.6%; in the assay with ACHN renal, -27.1% (active). The growth is 13.9% with CAKI-1 renal, 107% with A498 renal and 4.74% (active) in the assay with CCRF-CEM leukemia.

Take `C#CCOc1ccc(/C=N/Nc2nc(-c3ccc(F)cc3)cs2)cc1OC`: the growth in the assay with SK-MEL-2 melanoma was 60.8%; in the assay on EKVX NSCLC it was 62.5%; with SN12C renal it was 68.9%; in the assay on UO-31 renal, 48.4%; in the assay on TK-10 renal it was 156%; in the assay with ACHN renal it was 64.5%. For the same compound, the growth is 56.2% in the assay with CAKI-1 renal, 80.7% with A498 renal, 26.3% in the assay on CCRF-CEM leukemia and 12.1% with MOLT-4 leukemia.

`C/C(=N\N=C1/C(=O)Nc2ccc(Cl)cc21)c1ccc2c(c1)Nc1ccccc1S2`: the growth was -13.6% (active) with SK-MEL-2 melanoma; 12.6% with EKVX NSCLC; -16.2% (active) in the assay on SN12C renal; 18.2% in the assay on UO-31 renal; 22.4% in the assay on TK-10 renal; -3.77% (active) with ACHN renal. Besides, the growth in the assay with CAKI-1 renal was 6.63% (active); with A498 renal, 23.7%; in the assay with CCRF-CEM leukemia, 9.58% (active); in the assay on MOLT-4 leukemia, -1.18% (active).

Regarding `O=C(/C=C/c1cccc(OCc2ccccc2)c1)c1nc2ccccc2[nH]1`, the growth was 100% in the assay with SK-MEL-2 melanoma; 36.4% in the assay on EKVX NSCLC; 59% in the assay on SN12C renal; 33.2% in the assay with UO-31 renal; 62.8% in the assay on TK-10 renal; 62.5% in the assay on ACHN renal. In addition, the growth was 66.1% in the assay with CAKI-1 renal, 91.3% in the assay with A498 renal, 10.2% with CCRF-CEM leukemia and 5.98% (active) in the assay with MOLT-4 leukemia.

Consider `COc1cc2c(c(OC)c1OC)C(=O)CC(c1cccc(NC(=O)c3cc([N+](=O)[O-])ccc3Cl)c1)O2` (centres undefined), for which the growth was 15% in the assay on SK-MEL-2 melanoma; 52.3% in the assay with EKVX NSCLC; 24% in the assay with SN12C renal; 29.9% in the assay on UO-31 renal; 65.8% in the assay on TK-10 renal; 6.5% (active) in the assay on ACHN renal. Further, the growth in the assay on CAKI-1 renal is 20.8%; with A498 renal, 131%; with CCRF-CEM leukemia, 22.8%; with MOLT-4 leukemia, 14.4%.

For `O=C(COc1ccc(NC(=O)Nc2ccc(Cl)c(Cl)c2)cc1)N=Nc1c(O)[nH]c2ccc(Cl)cc12`, the growth in the assay with SK-MEL-2 melanoma was -64.9% (active); in the assay on EKVX NSCLC, 7.69% (active); in the assay with SN12C renal, -30.4% (active); in the assay with UO-31 renal, 56.8%; with TK-10 renal, 1.73% (active); in the assay with ACHN renal, 20.9%. Besides, the growth in the assay on CAKI-1 renal is -5.97% (active); with A498 renal it was -32.4% (active); with CCRF-CEM leukemia it was 8.9% (active); in the assay on MOLT-4 leukemia, -1.42% (active).

In the case of `COc1ccc2c(c1)c(-c1cc(N)n3nc(-c4cn(C)c5ccccc45)cc3n1)cn2C`, the growth in the assay on SK-MEL-2 melanoma is -92.4% (active); with EKVX NSCLC, -63.1% (active); in the assay on SN12C renal, -59.6% (active); with UO-31 renal it was -88.3% (active); in the assay on TK-10 renal, -79% (active); in the assay with ACHN renal, -98.7% (active). Also, the growth is -77.4% (active) in the assay with CAKI-1 renal, -20.3% (active) in the assay on A498 renal, -24.3% (active) with CCRF-CEM leukemia and 0.804% (active) in the assay on MOLT-4 leukemia.

On to `O=C(N=Nc1c(O)[nH]c2ccc([N+](=O)[O-])cc12)c1ccc2nc(-c3ccccc3)[nH]c2c1`, for which the growth was 77% in the assay with SK-MEL-2 melanoma; 97.5% with EKVX NSCLC; 49.5% in the assay with SN12C renal; 84.4% with UO-31 renal; 140% in the assay on TK-10 renal; 101% in the assay on ACHN renal. In addition, the growth in the assay with CAKI-1 renal is 91.7%; with A498 renal, 122%; with CCRF-CEM leukemia, 32.7%; in the assay with MOLT-4 leukemia, 43.3%.

For the compound `O=C(COc1ccc(NC(=O)Nc2ccc(Cl)c(Cl)c2)cc1)N=Nc1c(O)[nH]c2ccc(Br)cc12`, the growth in the assay on SK-MEL-2 melanoma is -71.6% (active); in the assay on EKVX NSCLC, 4.88% (active); with SN12C renal, -20.9% (active); in the assay on UO-31 renal, 51.1%; in the assay with TK-10 renal, -0.92% (active); with ACHN renal it was 12.5%. Also, the growth with CAKI-1 renal was 0.251% (active); in the assay with A498 renal it was -54.9% (active); with CCRF-CEM leukemia, 9.52% (active); in the assay on MOLT-4 leukemia, -3.16% (active).

Consider `C#CCOc1cc(N(CC)CC)ccc1C(C(=O)NC(C)(C)C)N(C(=O)C1CCc2cc(F)ccc2O1)c1ccc(F)c(Cl)c1` (centres undefined), for which the growth is -6.45% (active) with SK-MEL-2 melanoma; 54.4% in the assay with EKVX NSCLC; 55.8% with SN12C renal; 47.2% in the assay on UO-31 renal; 85.2% in the assay with TK-10 renal; 61.6% with ACHN renal. In addition, the growth in the assay on CAKI-1 renal is 41.1%; in the assay on A498 renal, 73%; in the assay with CCRF-CEM leukemia, 52.8%; in the assay with MOLT-4 leukemia, 21.2%.

For `COc1ccc2c(c1)c(-c1cc3nc(-c4cn(C)c5ncc(Br)cc45)cc(N)n3n1)cn2C`, the growth with SK-MEL-2 melanoma is -68.6% (active); in the assay with EKVX NSCLC, -51.6% (active); in the assay with SN12C renal it was -75.3% (active); in the assay with UO-31 renal it was -58.1% (active); in the assay with TK-10 renal, -40.8% (active); in the assay on ACHN renal, -92.3% (active). The growth in the assay on CAKI-1 renal is -39.9% (active); with A498 renal it was 86.8%; in the assay on CCRF-CEM leukemia, -29.2% (active); in the assay with MOLT-4 leukemia it was -43.6% (active).

Turning to `CC(C)c1ccc2c(N)c(C(=O)Nc3ccc(C(F)(F)F)cn3)sc2n1`, the growth in the assay with SK-MEL-2 melanoma is 77.6%; in the assay with EKVX NSCLC, 26.4%; with SN12C renal it was 70.5%; with UO-31 renal, 62%; in the assay on TK-10 renal, 76.5%; in the assay on ACHN renal, 49%. Moreover, the growth is 55.2% in the assay on CAKI-1 renal, 115% in the assay on A498 renal, 34.1% in the assay with CCRF-CEM leukemia and 7.3% (active) in the assay with MOLT-4 leukemia.
